Assay results reported in ChEMBL document CHEMBL4888484, “Replenishing the malaria drug discovery pipeline: Screening and hit evaluation of the MMV Hit Generation Library 1 (HGL1) against asexual blood stage Plasmodium falciparum ,using a nano luciferase reporter read-out” (2022).
The whole screen tested about 4,800 compounds, of which about 410 (8.5%) showed an effect of 50% or more. The entries come from a sample that favours strong results as a whole.

These molecules were tested on Plasmodium falciparum (assay: Confirmatory screen in NF54 pLDH assay, in single point, at 2uM, 72h). Settings: timepoint 72 hour.
Assay type: functional, Erythrocyte

| SMILES | % Inhibition |
| --- | --- |
| O=C(O)C[C@H](NC(=O)c1cscn1)c1ccc(Cl)s1 | -23% |
| COc1cccc(-c2cc(O)cc(CC[C@H]3CCCCN3)c2)n1 | 89% |
| CCOc1ccc(C2C(C(=O)O)CCC(=O)N2C2CCCCC2)cc1 (stereo not drawn) | 10% |
| O=C(O)C1c2ccccc2C(=O)N(C2CCCCC2)C1c1ccc(Cl)cc1 (stereo not drawn) | -3% |
| CCc1ccc(-c2cc3c(=O)n(CC(=O)N4CC(C)CC(C)C4)ncn3n2)cc1 (stereo not drawn) | 11% |
| Cc1onc(N)c1S(=O)(=O)Nc1ccncc1 | -2% |
| COc1ccc(-c2nn(-c3ccccc3)c(O)c2C(c2ccc(C(=O)O)cc2)c2c(-c3ccc(OC)cc3)nn(-c3ccccc3)c2O)cc1 | 4% |
| Cc1cc(C)c2nc(C)cc(Nc3ccc(O)cc3)c2c1 | 103% |
| O=C(NCCN1CCCC1)c1ccc2nc(-c3ccc(Cl)cc3)cn2c1 | 70% |
| Cc1cccc(CN2CCC[C@H](C(=O)c3ccc4c5c(cccc35)CC4)C2)n1 | 67% |
| N#Cc1c(N2CCCCC2)ncc2c(=O)c3ccccc3[nH]c12 | 8% |
| Cc1cccc(C)c1Oc1ccccc1NC(=O)CCc1nnc[nH]1 | 4% |
| COc1ccc(NC(=O)[C@@H]2COCC(=O)N2Cc2ccc(C)cc2)cc1 | 7% |
| COc1ccc(C2=NN(C(C#N)c3cccc(OC)c3O)C(c3ccccc3)C2)cc1 (stereo not drawn) | 3% |
| c1ccc(Oc2ccnc(NCC34COCCN3CCOC4)n2)cc1 | -13% |
| O=C(C1CCC1)N1CCC[C@H]1c1nc(C2CCOCC2)no1 | 12% |
| CC(C)(c1ccc(F)cc1)C1(NC(=O)CCc2nccs2)CC1 | -12% |
| O=C1c2ccccc2C(=O)N1Cc1cnn(CC(F)F)c1 | 12% |
| CC(C)[C@@H]1CCc2ccccc2N1Cc1nc(N)nc(N(C)C)n1 | 6% |
| CN1C(=O)N(c2cc(Cl)cc(Cl)c2)C(=O)[C@]12CN(c1ccc(C(=O)O)cn1)C[C@H]2c1ccc(C#N)cc1 | 15% |
| CCC[C@H](C)c1nc(N2CCN(C(=O)Cc3ccc(OC)cc3)CC2)c2cnn(-c3ccccc3)c2n1 | 9% |
| O=C(Nc1ccccc1)c1ccc2c(c1)C(=O)N(CCc1ccccc1)C2=O | -15% |
| CC(C)c1nc(C(=O)Nc2[nH]c(=O)ncc2F)cs1 | 83% |
| Cc1cccc(CNc2cc([C@H]3C[C@@H](N)C3)nc(N3CCCC3)n2)c1 | 14% |
| NC(=O)c1nnn2c1C(=O)N[C@H](c1ccc(Cl)cc1)C2 | -13% |
| O=C(NCc1cccc(Cl)c1)[C@H]1CCCN(c2nc3cccnc3n(Cc3ccccc3)c2=O)C1 | -7% |
| OCC#Cc1ncc(C(F)(F)F)cc1Cl | -19% |
| Cc1ccc(C(=O)N2C[C@@H]3C[C@H](NC(=O)c4cccnc4)[C@H]2C3)cc1F | -1% |
